# B1: design_600_24101276-ad9d-4944-b73e-53bb160363ad_2244_dldesign_0_cycle1_af2pred (protein)
# chain: MEEEKKKEEKKKELKEKLKELEKKAEEAAKAAKADPAHLPELAAVAQELYQLSAEAEFEGDKETAEKAKEVARKAREVGKAARAA
# B2: design_600_24101276-ad9d-4944-b73e-53bb160363ad_1742_dldesign_0_cycle1_af2pred (protein)
# chain: MEEKYKKAKELLEKAKEEFKKGNYEKALKLAAESVALGYEALGDEEEAKKAKEKAEEALKNPETLGAVAGELLAEAKGLVHLLEIKIN
# B3: design_600_24101276-ad9d-4944-b73e-53bb160363ad_2022_dldesign_0_cycle1_af2pred (protein)
# chain: MKEEAKKLAKEAKEKAKEGAANPAYKKAITLYNEALADFRAAEATGSKEAFEEGKEYFKKAEEEEKKVKEKLEKE
# B4: design_600_24101276-ad9d-4944-b73e-53bb160363ad_2225_dldesign_0_cycle1_af2pred (protein)
# chain: MSEGLKEAAKELVEELRETIATKSPEQARGELTLARSSAKSIEKLDPESGKELLAKVEELEKELEAKAAA
# B5: design_600_24101276-ad9d-4944-b73e-53bb160363ad_2181_dldesign_0_cycle1_af2pred (protein)
# chain: MSAAADAQLLLERAEQALAAAEANPELAPAANERIAAAAERLLGPEAAAALRAIAEEHADDPVAAVRAQYEYVAALAEKAEA
# B6: design_600_24101276-ad9d-4944-b73e-53bb160363ad_2321_dldesign_0_cycle1_af2pred (protein)
# chain: AQKAKNEAESLLTRAEQALEAGVSGDAEQAKKAAEKIEEYAKKAEEIGKKYPEVKEYAEKKAEEIKELAKKAKEAAKKK
# B7: design_600_24101276-ad9d-4944-b73e-53bb160363ad_2034_dldesign_0_cycle1_af2pred (protein)
# chain: DEKVKKAKEEAEKISKEGVELAKKGAENPEKYEEYEKKAKELFDKAMAIAKEVAKENPEGGAKIAEIVHTLRAEAKAVIAKIK
# B8: design_600_24101276-ad9d-4944-b73e-53bb160363ad_1759_dldesign_0_cycle1_af2pred (protein)
# chain: GEEASKKAKEDAKLVSEAAKYAKEAGKYAKKIAELKPEKAEEAKKIKEKSAKLLYELADNIEDEEKAKEYLDEIKKLYKEAEELYKEA
# B9: design_600_24101276-ad9d-4944-b73e-53bb160363ad_1809_dldesign_0_cycle1_af2pred (protein)
# chain: SMEKEEAVKRREKAIEKGEKAIEEAAKEGIEAAEKAKEVMKELKKEAEKFGKETGPEGEKAAKTIKRIAENTEHGLEAIIRREKE
# B10: design_600_24101276-ad9d-4944-b73e-53bb160363ad_1872_dldesign_0_cycle1_af2pred (protein)
# chain: HSEEELKLLERMREIRKRAKEAVKLLKELGEKELGEKYAKEIADLLYQSIDDPENQEKYVEEAEAKAEELEKLAEEAKKKAEE
# B11: design_600_24101276-ad9d-4944-b73e-53bb160363ad_2443_dldesign_0_cycle1_af2pred (protein)
# chain: VEEAEKRAKRLKEEAEKAAKELAKEGGEEKAKELLEKAKEAAEKFLEAAKKGDGKAAADYLSEARGYIAELRIEAKKLK
# B12: design_600_24101276-ad9d-4944-b73e-53bb160363ad_2193_dldesign_0_cycle1_af2pred (protein)
# chain: SLEKEIEKLAKELKKAKELDPKTAAEELRKIAKEARKVGKEAAKKDKELAKKAAKLAQEAYEAAAEKEQQARLE
# B13: design_600_24101276-ad9d-4944-b73e-53bb160363ad_2211_dldesign_0_cycle1_af2pred (protein)
# chain: SEAYEEAKKEAEAAVKALKELAKEKPEAKEKAEKLIKRVEEELKKAEEGNEEAARIAKGSIEARKLAAESVLKT
# B14: design_600_24101276-ad9d-4944-b73e-53bb160363ad_1891_dldesign_0_cycle1_af2pred (protein)
# chain: GLEEEKKAVEEQKKKVEETGKKALEMAKSGEKAEEGLESLKKLIEETKEFAKKSKLKALAAEVTQLALEKLSEAKFELSKSKA
# B15: design_600_24101276-ad9d-4944-b73e-53bb160363ad_1889_dldesign_0_cycle1_af2pred (protein)
# chain: MAEKEALIAELKAKAAEAKAKGAAGSAGEQFQWDVIAAGYEKGAEAAKKAKTAEEAKKAAKEAVEKAKRVAEHIKKSEEEAEKRA
# B16: design_600_24101276-ad9d-4944-b73e-53bb160363ad_1928_dldesign_0_cycle1_af2pred (protein)
# chain: GALEEAKKVIEDARDKLSAVAAKKSPEYAKEVADNLEKVAKGEGVKEHATRAAEVLAEADPENAAELKKYLAEAVQTYLQLRAEAEK
# B17: design_600_24101276-ad9d-4944-b73e-53bb160363ad_2105_dldesign_0_cycle1_af2pred (protein)
# chain: NMEEAKKLLKETEKAAKKAVEIAGEEAKPAAEKAIKVAEKFLKYGDVEALKDILAATKAYLAKVEAEKAAAA
# B18: design_600_24101276-ad9d-4944-b73e-53bb160363ad_1967_dldesign_0_cycle1_af2pred (protein)
# chain: GNKKLAAELLKKSIEYFIEAVKSKKLSTASGYASKSAVYFAKAVYVGTGVPPEVAYKVRLIVLEIGLKAIEKRQEELKKKE
# B19: design_600_24101276-ad9d-4944-b73e-53bb160363ad_1965_dldesign_0_cycle1_af2pred (protein)
# chain: SEELEKVAKEAKEAAKERIEYAKKAAEANPALAETAKRMIEGAKELAKKVEKYAKEGDLKKAERERLRIESRKEQAKETLKKL
# Target: VTCN1, Q7Z7D3
# Sequence (Q7Z7D3 whole entry): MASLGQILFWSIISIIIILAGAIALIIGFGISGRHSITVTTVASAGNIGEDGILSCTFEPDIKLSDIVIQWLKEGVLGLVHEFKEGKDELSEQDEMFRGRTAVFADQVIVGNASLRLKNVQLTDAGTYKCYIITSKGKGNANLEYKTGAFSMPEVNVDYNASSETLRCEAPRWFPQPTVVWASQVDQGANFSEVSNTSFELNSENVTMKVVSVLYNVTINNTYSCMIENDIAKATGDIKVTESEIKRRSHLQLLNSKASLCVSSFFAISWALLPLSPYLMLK
row,Binder,binding in a display sort
1,B1,not found (inactive)
2,B2,not found (inactive)
3,B3,not found (inactive)
4,B4,not found (inactive)
5,B5,not found (inactive)
6,B6,not found (inactive)
7,B7,not found (inactive)
8,B8,not found (inactive)
9,B9,not found (inactive)
10,B10,binds (active)
11,B11,not found (inactive)
12,B12,not found (inactive)
13,B13,not found (inactive)
14,B14,not found (inactive)
15,B15,not found (inactive)
16,B16,not found (inactive)
17,B17,not found (inactive)
18,B18,not found (inactive)
19,B19,not found (inactive)

# Reference: publication PMC13494018
